Test results published in PubChem BioAssay (NCI).
Compounds without any hit were thinned out: in the full panel of roughly 79,000, 15% have a hit. The source made the active and inactive calls. Rule as the data show it: active = growth inhibition above about 70%; inactive = the rest.

Tests used:
[1] = NCI Yeast Anticancer Drug Screen. Data for the rad52 strain (AID 147);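 also: 0% = growth of vehicle-treated control cultures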; settings: S. cerevisiae rad52 mutant growth inhibition, active compounds read high
Method in brief: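 DNA repair-defective yeast; compound exposure; growth scored against vehicle controls.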

[2] = NCI Yeast Anticancer Drug Screen. Data for the wt1 strain (AID 149);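 also: 0% = growth of vehicle-treated wt1 cultures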; settings: S. cerevisiae wt1 strain (SPY 50644) growth inhibition, active compounds read high
Method in brief: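 Measured: growth of wt1 yeast under compound versus vehicle treatment, reported as inhibition.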

[3] = NCI Yeast Anticancer Drug Screen. Data for the rad50EPP+ strain (AID 151);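 also: 0% = growth of vehicle-treated control cultures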; settings: S. cerevisiae rad50 mutant strain, active compounds read high
Method in brief: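 rad50EPP+ yeast treated with test compounds. Readout: growth vs vehicle control.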

[4] = NCI Yeast Anticancer Drug Screen. Data for the mgt1 strain (AID 153); settings: S. cerevisiae mgt1 mutant growth inhibition, active compounds read high
Method in brief: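 Growth inhibition relative to vehicle controls was scored for the mgt1 yeast strain after compound exposure.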

[5] = NCI Yeast Anticancer Drug Screen. Data for the rad50 strain (AID 155);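 also: 0% = growth of vehicle-only cultures of the same strain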; settings: S. cerevisiae rad50 strain growth inhibition, active compounds read high
Method in brief: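 Growth of the mutant yeast was measured after compound exposure and referenced to vehicle-treated cultures.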

[6] = NCI Yeast Anticancer Drug Screen. Data for the mec2-1 strain (AID 157); settings: S. cerevisiae mec2-1 strain, active compounds read high
Method in brief: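 Growth inhibition is read against vehicle-treated controls after compound exposure of the mec2-1 yeast strain, which is defective in DNA damage repair or cell cycle control.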

[7] = NCI Yeast Anticancer Drug Screen. Data for the rad14 strain (AID 159);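 also: 0% = growth of vehicle-treated control cultures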; settings: S. cerevisiae rad14 strain growth inhibition, active compounds read high
Method in brief: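 Here, inhibition of yeast growth was measured after compound exposure, using a strain with a genetic defect in DNA damage repair and vehicle-treated cultures as the reference.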

[8] = NCI Yeast Anticancer Drug Screen. Data for the sgs1 mgt1 strain (AID 161);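 also: 0% = growth of cultures given vehicle only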; settings: S. cerevisiae sgs1 mgt1 strain, active compounds read high
Method in brief: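 This yeast growth screen uses a strain with defined DNA-repair lesions; compound-treated growth is compared with vehicle-treated growth.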

[9] = NCI Yeast Anticancer Drug Screen. Data for the CLN2oe strain (AID 163);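 also: 0% = growth of vehicle-only control cultures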; settings: S. cerevisiae CLN2oe strain, active compounds read high
Method in brief: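 Compound-treated yeast; growth vs vehicle ctrl = % inhibition. Genetically altered strain (cell-cycle control).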

[10] = NCI Yeast Anticancer Drug Screen. Data for the cln2 rad14 strain (AID 165);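 also: 0% = growth equal to vehicle treated cultures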; settings: S. cerevisiae cln2 rad14 strain, active compounds read high
Method in brief: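 Growth inhibition, relative to vehicle-treated controls, is the read-out. The test organism is a yeast strain with defined genetic alterations, cln2 rad14.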

[11] = NCI Yeast Anticancer Drug Screen. Data for the bub3 strain (AID 167); settings: S. cerevisiae bub3 mutant strain, active compounds read high
Method in brief: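 Whole-cell yeast assay. The mutant strain was incubated with compounds, and growth inhibition was determined by comparison with vehicle-treated cells.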

[12] = NCI Yeast Anticancer Drug Screen. Data for the wt2 strain (AID 169);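 also: 0% = growth of vehicle-treated yeast cultures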; settings: S. cerevisiae wt2 strain growth inhibition, active compounds read high
Method in brief: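 Compound exposure of yeast; growth compared with vehicle controls; inhibition reported.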

[13] = NCI Yeast Anticancer Drug Screen. Data for the mlh1 strain (AID 171);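 also: 0% = growth of vehicle-treated control cultures of the same strain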; settings: S. cerevisiae mlh1 strain growth inhibition, active compounds read high
Method in brief: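 Compounds are applied to a genetically altered yeast strain, and its growth is compared with that of vehicle-treated cultures to give percent inhibition.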

[14] = NCI Yeast Anticancer Drug Screen. Data for the sgs1 strain (AID 173);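 also: 0% = growth of vehicle-only control cultures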; settings: S. cerevisiae sgs1 mutant, active compounds read high
Method in brief: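 Compounds applied to genetically altered yeast; growth compared with vehicle-treated cultures to give % inhibition.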

[15] = NCI Yeast Anticancer Drug Screen. Data for the mlh1 rad18 strain (AID 175); settings: S. cerevisiae mlh1 rad18 strain growth inhibition, active compounds read high
Method in brief: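 Cells of a genetically altered yeast strain, deficient in DNA damage repair, were treated with compound. Their growth was then compared with that of vehicle-treated cultures to give inhibition.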

[16] = NCI Yeast Anticancer Drug Screen. Data for the rad18 strain (AID 177); settings: S. cerevisiae rad18 mutant growth inhibition, active compounds read high
Method in brief: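 Compounds are applied to a repair-deficient yeast strain, and growth is compared with that of vehicle-treated cultures to give percent inhibition.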

[17] = at 5.0 µM (retest, dose inferred, filed as 0.5)
[18] = at 50.0 µM (retest, dose inferred, filed as 5.0)

Measured: growth inhibition

O=[N+]([O-])c1ccc2nc3ccccc3cc2c1
active: [1]; at 33.0 µM 74% | [1]; at 100.0 µM 96% | [2]; at 100.0 µM 81% | [3]; at 11.0 µM 85% | [3]; at 33.0 µM 90% | [3]; at 100.0 µM 96% | [4]; at 100.0 µM 86% | [5]; at 33.0 µM 89% | [5]; [18] 92% | [5]; at 50.0 µM 87% | [5]; at 100.0 µM 95% | [6]; [18] 85% | [6]; at 100.0 µM 84% | [7]; at 100.0 µM 91% | [8]; [18] 89% | [11]; [18] 91% | [11]; at 100.0 µM 94% | [12]; at 100.0 µM 89% | [13]; at 100.0 µM 96% | [14]; at 33.0 µM 80% | [14]; at 100.0 µM 97% | [15]; [18] 90% | [15]; at 50.0 µM 89.1% | [16]; at 33.0 µM 87% | [16]; at 100.0 µM 96%
inactive: [1]; at 1.2 µM 3% | [1]; at 3.7 µM 13% | [1]; at 11.0 µM 35% | [2]; at 1.2 µM -5% | [2]; at 3.7 µM -4% | [2]; at 11.0 µM -7% | [2]; at 33.0 µM 21% | [3]; at 1.2 µM 22% | [3]; at 3.7 µM 63% | [4]; at 1.2 µM -1% | [4]; at 3.7 µM -5% | [4]; at 11.0 µM -1% | [4]; at 33.0 µM 29% | [5]; at 1.2 µM 1% | [5]; at 3.7 µM 22% | [5]; [17] -16% | [5]; at 11.0 µM 59% | [6]; at 1.2 µM -2% | [6]; at 3.7 µM 1% | [6]; [17] -37% | [6]; at 11.0 µM 8% | [6]; at 33.0 µM 27% | [6]; at 50.0 µM 55.5% | [7]; at 1.2 µM 0% | [7]; at 3.7 µM 9% | [7]; at 11.0 µM 20% | [7]; at 33.0 µM 45% | [8]; [17] -40% | [8]; at 50.0 µM 68.2% | [9]; at 1.2 µM -6% | [9]; at 3.7 µM -2% | [9]; at 11.0 µM 5% | [9]; at 33.0 µM 18% | [9]; at 100.0 µM 54% | [10]; [17] -59% | [10]; [18] 16% | [10]; at 50.0 µM 0.1% | [11]; at 1.2 µM -2% | [11]; at 3.7 µM -2% | [11]; [17] -51% | [11]; at 11.0 µM 14% | [11]; at 33.0 µM 39% | [11]; at 50.0 µM 69% | [12]; at 1.2 µM 0% | [12]; at 3.7 µM 1% | [12]; at 11.0 µM 3% | [12]; at 33.0 µM 33% | [13]; at 1.2 µM 7% | [13]; at 3.7 µM 0% | [13]; at 11.0 µM 14% | [13]; at 33.0 µM 51% | [14]; at 1.2 µM -2% | [14]; at 3.7 µM 13% | [14]; at 11.0 µM 36% | [15]; [17] -71% | [16]; at 1.2 µM 14% | [16]; at 3.7 µM 32% | [16]; at 11.0 µM 67%

CCOC(=O)c1cc(-c2ccc(Cl)cc2)c([N+](=O)[O-])n1C
inactive: [1]; at 1.2 µM 12% | [1]; at 3.7 µM 24% | [1]; at 11.0 µM 41% | [2]; at 1.2 µM 1% | [2]; at 3.7 µM 3% | [2]; at 11.0 µM 13% | [2]; at 33.0 µM 68% | [3]; at 1.2 µM 16% | [3]; at 3.7 µM 23% | [3]; at 11.0 µM 48% | [4]; at 1.2 µM -10% | [4]; at 3.7 µM -2% | [4]; at 11.0 µM 1% | [5]; at 1.2 µM 9% | [5]; at 3.7 µM 26% | [5]; [17] -12% | [5]; at 11.0 µM 34% | [6]; at 1.2 µM 15% | [6]; at 3.7 µM 23% | [6]; [17] -8% | [6]; at 11.0 µM 23% | [7]; at 1.2 µM -8% | [7]; at 3.7 µM -4% | [7]; at 11.0 µM 11% | [8]; [17] 10% | [8]; [18] 50% | [9]; at 1.2 µM 10% | [9]; at 3.7 µM -3% | [9]; at 11.0 µM 7% | [9]; at 33.0 µM 60% | [10]; [17] 15% | [11]; at 1.2 µM -6% | [11]; at 3.7 µM -29% | [11]; [17] -22% | [11]; at 11.0 µM -9% | [12]; at 1.2 µM 6% | [12]; at 3.7 µM 13% | [12]; at 11.0 µM 13% | [13]; at 1.2 µM 28% | [13]; at 3.7 µM 36% | [13]; at 11.0 µM 56% | [14]; at 1.2 µM 27% | [14]; at 3.7 µM 29% | [14]; at 11.0 µM 58% | [15]; [17] 45% | [16]; at 1.2 µM 3% | [16]; at 3.7 µM 37%
active: [1]; at 33.0 µM 90% | [1]; at 100.0 µM 96% | [2]; at 100.0 µM 96% | [3]; at 33.0 µM 78% | [3]; at 100.0 µM 93% | [4]; at 33.0 µM 84% | [4]; at 100.0 µM 96% | [5]; at 33.0 µM 89% | [5]; [18] 97% | [5]; at 50.0 µM 88.4% | [5]; at 100.0 µM 95% | [6]; at 33.0 µM 96% | [6]; [18] 96% | [6]; at 50.0 µM 90.3% | [6]; at 100.0 µM 96% | [7]; at 33.0 µM 76% | [7]; at 100.0 µM 95% | [8]; at 50.0 µM 91.7% | [9]; at 100.0 µM 96% | [10]; [18] 95% | [10]; at 50.0 µM 89% | [11]; at 33.0 µM 74% | [11]; [18] 97% | [11]; at 50.0 µM 85.3% | [11]; at 100.0 µM 95% | [12]; at 33.0 µM 70% | [12]; at 100.0 µM 97% | [13]; at 33.0 µM 94% | [13]; at 100.0 µM 96% | [14]; at 33.0 µM 97% | [14]; at 100.0 µM 98% | [15]; [18] 97% | [15]; at 50.0 µM 87.9% | [16]; at 11.0 µM 71% | [16]; at 33.0 µM 95% | [16]; at 100.0 µM 96%
